High-throughput results: PubChem, National Center for Advancing Translational Sciences (NCATS)
Only some compounds are listed: those with a hit (about 2.4% of all), similar ones and a draw of the others.
Cruzain inh noDet: qHTS Assay for Promiscuous and Specific Inhibitors of Cruzain (without detergent) | Cruzipain (Trypanosoma cruzi), P25779 | purified cruzain, Z-FR-AMC fluorescence, no detergent | Potency, µM, inactives show max response, negative = inhibition, usual class: inhibitors | 2.3% of 200,000 active | AID 1476, 2009;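 also: plate controls were enzyme without inhibitor for no effect and buffer without enzyme for full effect; nearly all actives have a fitted effect of over 40% in size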
Target sequence (P25779 123-467 limits assumed): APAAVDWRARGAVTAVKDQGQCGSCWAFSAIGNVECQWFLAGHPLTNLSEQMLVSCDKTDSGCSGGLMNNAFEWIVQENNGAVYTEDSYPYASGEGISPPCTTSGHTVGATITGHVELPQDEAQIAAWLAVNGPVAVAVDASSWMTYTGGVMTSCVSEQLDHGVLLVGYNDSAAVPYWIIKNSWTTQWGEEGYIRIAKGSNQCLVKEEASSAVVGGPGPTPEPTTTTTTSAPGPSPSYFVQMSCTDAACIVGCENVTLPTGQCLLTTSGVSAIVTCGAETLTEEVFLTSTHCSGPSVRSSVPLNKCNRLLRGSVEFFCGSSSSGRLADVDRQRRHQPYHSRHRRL
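Detergent-free condition (0.00005% Triton X-100) in acetate buffer pH 5.5 with DTT. 1.5 nM enzyme and compound were pre-mixed 15 min, then 2 uM Z-FR-AMC substrate added; reaction progress from fluorescence change between first and third reads (60 s).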
Cruzain Triton: qHTS Assay for Promiscuous and Specific Inhibitors of Cruzain (with detergent); Cruzipain (Trypanosoma cruzi), P25779; purified cruzain, Z-FR-AMC fluorescence, 0.01% Triton; Potency, µM, without a hit: max response, negative = inhibition, usual class: inhibitors; 0.43% of 200,000 active; AID 1478, 2009;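 also: plate controls were neutral wells for no effect and buffer without enzyme for full effect; nearly all actives have a fitted effect of over 40% in size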
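Steps: dispense cruzain (1.5 nM final) in acetate buffer pH 5.5 with DTT and 0.01% Triton X-100; pin-transfer compounds; incubate 15 min RT; add Z-FR-AMC (2 uM final); read fluorescence every 30 s, using the 60 s intensity change.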
Starred values were filed as active, the others as inactive; ? = inconclusive. Calls follow the shape of the dose curve; as a rule, active = well fitted curve in the direction sought with a large enough effect; inconclusive = small, poorly fitted or top-dose-only effect, or another doubt; inactive = no such curve, though single readings can be large; an effect the other way counts as inactive or inconclusive. Potency is read from the fitted curve at half-maximal effect.

SMILES	Cruzain inh noDet	Cruzain Triton
Cc1cccc(OCCN2CSC(=S)N(C)C2)c1	-22%	-24%
CC(C)Oc1ccc(C(=O)N2CCC(c3nc4ccccc4o3)CC2)cc1	13%	-4%
Cc1cccc(NC(=O)CN2C(=O)N/C(=C\c3ccc(N4CCOCC4)cc3)C2=O)c1	-21%	-4%
Cn1c(N)c(N2CCCCC2)c(=O)n(CC(=O)Nc2ccc(Cl)c(Cl)c2)c1=O	-4%	-1%
COCCn1c(SCc2nc3scc(-c4ccc(Cl)cc4)c3c(=O)[nH]2)nnc1-c1cccc(C)c1	25µM*	-6%
CC1CCc2c(sc(NC(=O)C3c4ccccc4Oc4ccccc43)c2C(N)=O)C1 (stereo not given)	25µM*	-6%
CCOC(=O)c1oc2ccccc2c1NC(=O)COc1ccc(F)cc1	13µM*	25%
O=C(CNC(=O)c1ccccc1)NCC(=O)OCC(=O)c1ccc(F)cc1	-8%	-5%
Cn1c(-c2cccc(OCc3ccccc3)c2)nc2c1c(=O)[nH]c(=O)n2Cc1ccccc1	7.9µM*	-1%
Cc1ccc(Cl)cc1N1CCN(C(=O)CCC(=O)Nc2ccc3nc(N4CCC(C)CC4)cc(C)c3c2)CC1	9%	-2%
CCc1ccccc1NC(=O)CSC1=Nc2ccccc2C2=NC(Cc3ccccc3)C(=O)N12 (stereo not given)	-10%	-2%
COc1c(Cl)cc(C(=O)Nc2cccc(-c3nc4ccccc4[nH]3)c2)cc1Cl	?	-2%
Cn1c(N)c(C(=O)COC(=O)c2cc(-c3ccccc3)nc3ccccc23)c(=O)n(Cc2ccccc2)c1=O	13µM*	0%
Cc1ccccc1OCc1ccc(-c2nc(C#N)c(NCc3cccnc3)o2)o1	?	-10%
CC1=C2[C@@H]([C@H](C)CC[C@H]2/C=C(\C)C(=O)O)[C@H](O)C1	-2%	-1%
COc1ccccc1/C=C\C=N\n1c(C2CCCCC2)n[nH]c1=S	6.3µM*	-5%
O=C(NC1CCCCC1)C(c1ccccc1)N(C(=O)Cc1ccsc1)c1ccccc1 (stereo not given)	16µM*	4%
COC(=O)Cn1c(=NC(=O)c2sc3ccccc3c2Cl)sc2cc(S(N)(=O)=O)ccc21	-18%	-5%
Cc1ccc(C(=O)NCC(=O)OCC(=O)NC2CCS(=O)(=O)C2)cc1C (stereo not given)	25µM*	16µM*
Cc1cccc(N2CC(C(=O)Nc3nnc(SCC(=O)Nc4nccs4)s3)CC2=O)c1 (stereo not given)	6.3µM*	-3%
NC(=O)c1c(NC(=O)c2ccc(S(=O)(=O)N3CCOCC3)cc2)sc2c1CCCCC2	?	-4%
Cc1cnc(CNc2ncnc3ccc(-c4c(C)noc4C)cc23)cn1	-9%	-5%
CCCC1(C(=O)OC)C=C2C(=C(C(C)C)C(=O)C2C)CN1 (stereo not given)	-6%	0%
CCOC(=O)C1CCN(c2ncnc3c2nnn3C)CC1	?	0%
N#Cc1ccc(-c2ccccc2)nc1SCC(=O)c1cc2ccccc2oc1=O	20µM*	-5%
SMILES	Cruzain inh noDet	Cruzain Triton
Cc1nn(-c2ccccc2)c(Cl)c1C1C(C#N)=C(N)Oc2c1c(=O)oc1ccccc21 (stereo not given)	16µM*	-1%
Cc1cccc(C(=O)NCCc2nc3ccccc3n2CCC(C)C)c1	20%	13µM*
Cc1ccc(-c2csc(-c3c(N)c(C(=O)c4ccc5c(c4)OCO5)n4ccccc34)n2)cc1C	3.2µM*	-3%
CC(C)c1c(C#N)c(N)nc(SCC(=O)c2cc3ccccc3oc2=O)c1C#N	-37%	1%
CCOC(=O)c1c(C)[nH]c(C)c1S(=O)(=O)N1CCCC(C(=O)NCc2cccc(OC)c2)C1 (stereo not given)	8%	1%
COc1ccc(OC)c2sc(N3CCN(C(=O)C(C)(C)C)CC3)nc12	24%	-1%
Cc1ccc(C(=O)c2cnc3ccccc3c2-c2ccccc2)cc1	5%	-1%
C=CCNc1oc(/C=C/c2ccccc2)nc1C#N	?	32µM*
CCCCOCCCNc1ncnc2c1[nH]c1ccccc12	-29%	?
CC(=O)c1ccc(NC(=O)c2cc3sccc3n2Cc2ccc(Cl)cc2)cc1	?	-4%
COc1cc(/C=N/NC(N)=S)ccc1OCC(=O)Nc1ccc(C)cc1	?	2.5µM*
Cc1ccc(C(=O)c2c(N)c(-c3nc(-c4ccc5c(c4)OCO5)cs3)c3ccccn23)cc1C	1.6µM*	-4%
CCCCC1=CC2=C(OC(C)=O)C(=O)C(C)(OC(=O)c3ccco3)C(=O)C2=CO1 (stereo not given)	0%	-3%
COc1ccc([N+](=O)[O-])cc1NC(=O)CSc1ccccc1	7%	-9%
CCc1ccc(NS(=O)(=O)c2ccc3[nH]cc(C(=O)NCCc4ccccc4)c(=O)c3c2)cc1	7.9µM*	-1%
CC1=NN(c2ccc(Br)cc2)C(=O)/C1=C/c1cccs1	-1%	-5%
Cn1c(=O)[nH]c(=O)c2c1nc1n(CCO)c(-c3ccccc3)cn21	-3%	0%
ClC(Cl)C(Cl)Cl	-2%	5%
CCC1CN(C(=O)N2CCC(C(=O)NCCC3=CCCCC3)CC2)c2ccccc2O1 (stereo not given)	16%	-2%
CC(=O)NC(CC(C)C)C(=O)NC(Cc1ccccc1)C(N)=O (stereo not given)	-1%	3%
Cc1ccc(-c2csc3nc(SCC(N)=O)n(Cc4ccccc4)c(=O)c23)cc1	7%	-2%
C=CCCC#N	-14%	0%
COc1ccccc1NS(=O)(=O)c1ccc(C)c(NC(=O)c2ccc(S(=O)(=O)N3CCCCCC3)cc2)c1	32µM*	-1%
CC(C(=O)Nc1cc([N+](=O)[O-])ccc1Cl)N1CCN(c2ccccc2)CC1 (stereo not given)	1%	-2%
CCOC(=O)c1ccc(NC(=O)CSc2nc(-c3cccs3)cc(C(F)(F)F)c2C#N)cc1	6%	-3%
SMILES	Cruzain inh noDet	Cruzain Triton
Cc1ccc(-c2nnc(SCC(=O)N3CCN(c4ccccc4)CC3)o2)cc1	10µM*	-1%
CC(=O)Nc1ccc(NC(=O)c2cc3c(=O)n(Cc4cccnc4)ccc3nc2C)cc1	-3%	-5%
O=C1C=CC(=O)C(Cl)=C1	-8%	-1%
O=S(=O)(c1ccc(Br)cc1)c1nc(-c2ccco2)oc1SCc1ccccc1F	?	-4%
COc1ccc(/C=C/c2nc3cc(-c4ccccc4)ccc3o2)cc1O	-8%	-1%
Cc1ccc(Cl)cc1N1CCN(C(c2ccc(F)cc2)c2nnc(-c3ccccc3)o2)CC1 (stereo not given)	6.3µM*	-1%
COc1ccc(-c2cc(C(=O)Nc3cc(C(F)(F)F)ccc3Cl)no2)cc1	-4%	1%
CCOc1ccc(NC(=O)NCCn2nnc3cc(S(=O)(=O)N(C)C)ccc32)cc1	15%	-1%
Cc1ccc2cccc(NC(=O)c3ccc(-c4cccc([N+](=O)[O-])c4)o3)c2n1	-10%	-2%
COc1cc(/C=C/C(=O)OCC(=O)Nc2cc(C(F)(F)F)ccc2N2CCOCC2)ccc1O	-7%	-6%
CCn1c(CN2CCCCC2)nc2cc(NC(=O)c3ccc([N+](=O)[O-])cc3)ccc21	-8%	-14%
